The list is not random: actives were taken first. Their share in the collection is about 17%.
ATXN viability: Viability Counterscreen for Primary qHTS for Inhibitors of ATXN expression; Potency, µM (top dose mostly 56.7 µM), usual class: cytotoxic; S2 cells (HEK-293 line with an ATXN2-luciferase reporter) viability, CellTiter-Fluor protease fluorescence, 24 h; hit rate 0.49% among 400,000; also: nearly all actives have a fitted effect of over 40% in size
DT40 TDP1 CPT: qHTS for Inhibitors of human tyrosyl-DNA phosphodiesterase 1 (TDP1): qHTS in cells in presence of CPT. chicken DT40 Tdp1-/-;hTDP1 cells + 20 nM CPT, ATP luminescence, 48 h. AID 686979, 2013. Potency, µM (doses to about 46.2 µM), without a hit: top-dose activity change, negative = growth inhibition, most hits filed as inhibitors. hit rate 12% among 420,000; also: % is scaled to controls: 0 for no effect and ±100 for the full control effect; nearly all actives have a fitted effect of over 55% in size
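Chicken DT40 Tdp1-/- cells stably complemented with human TDP1 were seeded at 400 cells/well in medium containing 20 nM camptothecin, exposed to pin-transferred compounds, and grown at 37 °C for at least 48 hr. Viability was read as ATP luminescence.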
ATXN2 expr inh: Primary qHTS for Inhibitors of ATXN expression; HEK-293 ATXN2-luciferase reporter, luminescence, 24 h; Potency, µM (series often up to 57 µM), for the others: top-dose activity change, negative = inhibition, most hits filed as inhibitors; hit rate 0.72% among 360,000; AID 1745845, 2022; also: % is scaled to controls: 0 for no effect and ±100 for the full control effect; nearly all actives have a fitted effect of over 55% in size
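ATXN2-luciferase reporter cells (luciferase flanked by upstream and downstream ATXN2 gene portions) were treated 24 h at 37 °C with compounds at up to 57 uM. SteadyGlo luminescence gave expression; GF-AFC fluorescence gave viability.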
HepG2 tox: qHTS for Inhibitors of TGF-b: Cytotox Counterscreen; HepG2 CAGA-GFP viability, ATP luminescence, 18 h; Potency, µM (highest dose often 46.1 µM), without a hit: top-dose activity change, negative = cytotoxicity, usual class: cytotoxic; hit rate 0.76% among 410,000; AID 588856, 2011
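HepG2 CAGA-GFP cells (1000/well, DMEM with 1% FBS) received compound, then TGF-beta at 500 pg/mL final, and were incubated 18 hours at 37 degrees C. Viability was read by CellTiter-Glo luminescence. Media-only wells were set as complete cell-killing and DMSO as no toxicity.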
DT40 TDP1 no CPT: qHTS for Inhibitors of human tyrosyl-DNA phosphodiesterase 1 (TDP1): qHTS in cells in absence of CPT. DT40 Tdp1-/- hTDP1 cells, no CPT, ATP luminescence, 48 h. Potency, µM (top dose mostly 46.2 µM), for the others: at the top dose activity change, negative = growth inhibition, most hits filed as inhibitors. hit rate 15% among 420,000; also: % is scaled to controls: 0 for no effect and ±100 for the full control effect; nearly all actives have a fitted effect of over 55% in size
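Camptothecin absent (DMSO only). Human TDP1-complemented DT40 knockout cells, 400 cells/well, 37 °C for minimum 48 hr; ATP measured via CellTiter-Glo, 30 min dark incubation, luminescence.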
TGFb inhibitor: qHTS for Inhibitors of TGF-b; HepG2 CAGA-GFP TGF-b/SMAD3 reporter, GFP fluorescence, 18 h; TGF-beta stimulated, 500 pg/mL final; Potency, µM (top dose mostly 46.1 µM), for the others: at the highest dose activity, negative = inhibition, hits mostly inhibitors; hit rate 1.2% among 410,000; AID 588855, 2011; also: % is scaled to controls: 0 for no effect and ±100 for the full control effect; nearly all actives have a fitted effect of over 65% in size
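Cell-based qHTS in HEPG2 carrying a CAGA-GFP Smad reporter; compounds added before 500 pg/mL final TGF-beta, 18 h incubation at 37 degrees C, GFP fluorescence quantified per cell by imaging cytometry.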
Numbers without * were called inactive; i = inactive; ? = inconclusive; . = no result shown. Calls follow the shape of the dose curve; as a rule, active = well fitted curve in the direction sought with a large enough effect; inconclusive = small, poorly fitted or top-dose-only effect, or another doubt; inactive = no such curve, though single readings can be large; an effect the other way counts as inactive or inconclusive. Potency is read from the fitted curve at half-maximal effect.

SMILES | ATXN viability | DT40 TDP1 CPT | ATXN2 expr inh | HepG2 tox | DT40 TDP1 no CPT | TGFb inhibitor
COc1ccc(CNCc2cc3c(C(C)(C)C)nn(-c4ccccc4)c3[nH]c2=O)cc1 | ? | 25.9µM* | ? | -67.2% | 18.4µM* | -38.5%
CC1=NNC(=O)/C1=C\c1cn(-c2ccccc2)nc1-c1ccccc1 | 26.7µM* | 5.8µM* | ? | 10µM* | 4.11µM* | 8.91µM*
O=C(N/N=C/c1ccc(O)c(O)c1)c1ccc(CSc2cccc3cccnc23)cc1 | ? | ? | 9.7% | -41.6% | 8.2µM* | ?
CC(C)Oc1ccc(CNC(=O)Cn2c(-c3cccs3)cc3ccccc32)cc1 | i | 0.2% | -4.6% | -11.2% | -22.2% | -14.6%
CCCn1c(SCC(=O)c2c(C)[nH]c(C)c2C(=O)OCC)nc2ccccc21 | i | 16.4µM* | -12.7% | -1.6% | ? | 8.3%
COc1ccc(C(=O)OCC(=O)NC(C)CCc2ccccc2)c(OC)c1 (stereo not drawn) | i | -3.2% | 2.9% | -1.6% | 7.5% | -1.2%
CCOc1ccccc1N(C)C(=O)c1c2c(nc3ccccc13)C(=O)N(C1CCCCC1)C2 | . | 16.4µM* | . | -32.9% | ? | 3.4%
COCCCn1c(C(=O)Nc2ccc3c(c2)OCO3)cc2c(=O)n3ccccc3nc21 | i | 18.4µM* | -6.5% | 1.9% | 25.9µM* | 8.2%
CCCCC[C@H](C)N1C[C@H](COCc2ccccc2)Oc2cc(N3CCC[C@H]3C(N)=O)ccc2S1(=O)=O | ? | ? | -34.9% | . | ? | .
Nc1nnc(-c2ccncc2)s1 | i | 3.5% | 0.1% | -6.0% | 4.3% | 17.2%
COc1cc(SC)ccc1C(=O)N1CCc2ccccc21 | ? | 20.6µM* | -8.0% | -0.7% | ? | -5.4%
CCCC1CC(C)(c2csc(Nc3ccc(OCC)cc3)n2)OC1=O (stereo not drawn) | ? | 13µM* | -18.9% | -28.3% | 14.6µM* | ?
CCC(CO)NS(=O)(=O)c1cc(-c2nn(C)c(=O)c3ccccc23)ccc1C (stereo not drawn) | i | ? | -19.3% | -19.1% | -28.8% | 13.8%
C[C@@]12C(=O)Nc3ccc(Br)cc3C(=O)N1[C@H]1c3cc(Cl)ccc3OC[C@@H]1[C@@H]2c1ccccc1 | i | ? | -9.4% | -23.3% | 18.4µM* | -14.2%
CC(C)CNC(=O)c1oc2ccccc2c1COc1ccccc1 | i | -24.9% | -10.5% | -20.1% | ? | -21.1%
CC1Sc2ccc(S(=O)(=O)N3CCC(C(=O)NCCc4ccccc4)CC3)cc2NC1=O (stereo not drawn) | i | ? | 0.8% | -14.9% | ? | -26.8%
CC(=O)Nc1ccc2nc(SCCOc3ccccc3Cl)sc2c1 | i | ? | -32.4% | -57.3% | 23.1µM* | ?
COC(=O)c1ccc(NC(=O)c2cc(-c3ccccn3)nc3ccccc23)cc1 | i | 2.8% | -25.3% | -24.3% | -13.8% | -2.2%
Cc1cc(CCNC=O)c(C)c2c1oc1ccccc12 | i | 0.3% | 0.0% | -11.5% | -1.5% | -14.8%
Cc1ccc(NC(=O)c2cc(S(=O)(=O)NC3CCCCCC3)ccc2F)cc1F | ? | ? | -28.1% | 12.6µM* | ? | ?
C=C[C@]1(C)C[C@@H](OC(=O)CSCCN(CC)CC)[C@]2(C)C(C)CC[C@]3(CCC(=O)[C@H]32)[C@@H](C)[C@@H]1O (stereo partly drawn) | ? | 8.2µM* | -5.8% | -31.8% | 8.2µM* | 1.7%
CCN(CC(=O)NCc1ccc(Cl)cc1)C(=O)c1ccc2cc(OC)ccc2c1 | i | ? | -4.0% | 15.5% | 13µM* | 10.9%
COC(=O)CCCn1cc(CN2CC(N3CCN(CCN(C)C)CC3)CS2(=O)=O)nn1 (stereo not drawn) | i | 2.4% | 7.0% | . | -23.3% | .
Cc1nn(C(=O)c2c([N+](=O)[O-])cnn2C)c(C)c1Cl | i | -4.5% | -6.6% | -11.8% | -14.7% | -9.1%
Cc1ccc(S(=O)(=O)N(CC(=O)Nc2ccc3c(c2)OCO3)c2cc(Cl)cc(Cl)c2)cc1 | i | ? | -4.9% | -13.4% | ? | ?
SMILES | ATXN viability | DT40 TDP1 CPT | ATXN2 expr inh | HepG2 tox | DT40 TDP1 no CPT | TGFb inhibitor
Cc1ccc(NC(=O)CCN2C(=O)NC(C)(C)C2=O)cc1F | ? | 1.9% | 8.7% | 19.2% | -0.7% | 14.4%
NC(=O)c1cc(N2C(=O)C=CC2=O)ccc1Cl | . | 13µM* | ? | 0.0% | 16.4µM* | -13.2%
CN(CC(=O)Nc1ccc(S(=O)(=O)N2CCCC2)cc1)Cc1cccc(Cl)c1Cl | ? | 16.4µM* | -19.6% | -21.9% | ? | ?
CCOC(=O)Cc1ccc(NC(=O)Nc2ccccc2OCc2cc(=O)n3ccccc3n2)cc1 | . | -3.8% | . | 4.4% | -15.6% | -15.9%
O=C(Nc1ccccc1Br)C1CC(=O)N(c2ccc3c4c(cccc24)CC3)C1 (stereo not drawn) | i | 23.1µM* | -28.2% | -13.4% | 20.6µM* | -45.0%
N=c1c2ccccc2nc2n1CCCCC2 | i | -0.2% | . | -0.6% | -28.7% | 2.2%
Cc1c(NC(=O)c2nc3ccccc3n(C)c2=O)cccc1[N+](=O)[O-] | i | -2.7% | 12.3% | 1.9% | ? | -20.7%
O=[N+]([O-])c1ccc(N=Nc2ncc[nH]2)cc1 | 1.26µM* | 0.92µM* | . | -13.9% | 0.731µM* | -11.4%
Cc1cc(NC(=O)c2cccs2)n(-c2nc3ccccc3[nH]2)n1 | i | ? | -26.3% | -39.6% | 20.6µM* | ?
CC1=C(C(=O)OC2CCCC2)C(c2ccc(F)cc2F)CC(=O)N1 (stereo not drawn) | i | ? | -24.2% | -44.4% | ? | ?
Cc1ccc(NC(=S)c2ccc(N(C)C)cc2)cc1 | i | -1.5% | 36.7% | 7.5% | -17.4% | -3.3%
COCCNC(=S)N/N=C(\C)c1ccc(Cl)s1 | ? | ? | 0.0% | -26.4% | 20.6µM* | ?
C=CCNc1ncnc2c1ncn2[C@H]1CN(Cc2cc(OC)c(OC)c(OC)c2)C[C@@H](CO)O1 | i | 1.4% | 4.7% | 4.2% | -11.2% | 3.2%
CCN(CC)c1ccc2nc3ccccc3[n+](CC)c2c1 | 8.91µM* | 5.17µM* | ? | -62.0% | 1.84µM* | ?

High-throughput results deposited in PubChem BioAssay by National Center for Advancing Translational Sciences (NCATS).
